# Assay outcomes from PubChem.
# HEK293 tox = cytotoxic compounds in HEK 293 cells; Potency, µM (top dose mostly 115 µM), inactives show top-dose activity change, negative = cytotoxicity, actives largely listed as inhibitors; AID 1345083; actives 6.6% (n = 94,000); HEK 293 viability, ATP luminescence (CellTiter-Glo), 48-72 h; further: on the % scale 0 is the no-effect control and ±100 the full control effect; nearly all actives have a fitted effect of over 60% in size
#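 CellTiter-Glo luminescence (cellular ATP) was read after 48 or 72 hr of compound exposure at 37 degree Celsius. Cells were HEK 293 plated at 250 cells/well.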
# GPT2 inh = blocks human glutamate pyruvate transaminase 2 | Recombinant GPT2, coupled pyruvate oxidase/HRP Amplex Red fluorescence | Potency, µM (doses to about 57.7 µM), without a hit: top-dose activity change, negative = inhibition, most hits filed as inhibitors | actives 0.25% (n = 100,000) | AID 1671188; further: on the % scale 0 is the no-effect control and ±100 the full control effect; nearly all actives have a fitted effect of over 60% in size
#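 Fluorescence read-out: pyruvate from GPT2 turnover coupled to pyruvate oxidase, HRP and Amplex Red (0.2mM ThPP, 0.2U/mL PO and HRP, 50uM Amplex final). Substrates 250uM a-KG, 2mM L-alanine; enzyme 10ng/uL; 30 min RT.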
# FLuc inh = blocks purified firefly luciferase enzyme activity | AID 1347043 | actives 2.5% (n = 76,000) | Potency, µM (top dose mostly 115 µM), usual class: inhibitors | purified P. pyralis luciferase, luminescence, biochemical; further: on the % scale 0 is the no-effect control and ±100 the full control effect; nearly all actives have a fitted effect of over 65% in size
#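 Luminescence read by CCD imaging after purified firefly luciferase (10nM final) was added to substrate buffer holding 10uM D-luciferin and 10uM ATP, pH 7.5, pre-dosed with compound.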
# hNpr1 antagonist = blocks ANP-stimulated signaling of human Npr1 receptor. HEK293 hNpr1 GloSensor cGMP, ANP-stimulated luminescence. Potency, µM (doses to about 46.3 µM), for inactives: at the highest dose activity change, negative = inhibition, usual class: inhibitors. P16066. actives 1.6% (n = 76,000); calls by dose curve; further: on the % scale 0 is the no-effect control and ±100 the full control effect; nearly all actives have a fitted effect of over 60% in size
# Target sequence (P16066 whole entry, looked up): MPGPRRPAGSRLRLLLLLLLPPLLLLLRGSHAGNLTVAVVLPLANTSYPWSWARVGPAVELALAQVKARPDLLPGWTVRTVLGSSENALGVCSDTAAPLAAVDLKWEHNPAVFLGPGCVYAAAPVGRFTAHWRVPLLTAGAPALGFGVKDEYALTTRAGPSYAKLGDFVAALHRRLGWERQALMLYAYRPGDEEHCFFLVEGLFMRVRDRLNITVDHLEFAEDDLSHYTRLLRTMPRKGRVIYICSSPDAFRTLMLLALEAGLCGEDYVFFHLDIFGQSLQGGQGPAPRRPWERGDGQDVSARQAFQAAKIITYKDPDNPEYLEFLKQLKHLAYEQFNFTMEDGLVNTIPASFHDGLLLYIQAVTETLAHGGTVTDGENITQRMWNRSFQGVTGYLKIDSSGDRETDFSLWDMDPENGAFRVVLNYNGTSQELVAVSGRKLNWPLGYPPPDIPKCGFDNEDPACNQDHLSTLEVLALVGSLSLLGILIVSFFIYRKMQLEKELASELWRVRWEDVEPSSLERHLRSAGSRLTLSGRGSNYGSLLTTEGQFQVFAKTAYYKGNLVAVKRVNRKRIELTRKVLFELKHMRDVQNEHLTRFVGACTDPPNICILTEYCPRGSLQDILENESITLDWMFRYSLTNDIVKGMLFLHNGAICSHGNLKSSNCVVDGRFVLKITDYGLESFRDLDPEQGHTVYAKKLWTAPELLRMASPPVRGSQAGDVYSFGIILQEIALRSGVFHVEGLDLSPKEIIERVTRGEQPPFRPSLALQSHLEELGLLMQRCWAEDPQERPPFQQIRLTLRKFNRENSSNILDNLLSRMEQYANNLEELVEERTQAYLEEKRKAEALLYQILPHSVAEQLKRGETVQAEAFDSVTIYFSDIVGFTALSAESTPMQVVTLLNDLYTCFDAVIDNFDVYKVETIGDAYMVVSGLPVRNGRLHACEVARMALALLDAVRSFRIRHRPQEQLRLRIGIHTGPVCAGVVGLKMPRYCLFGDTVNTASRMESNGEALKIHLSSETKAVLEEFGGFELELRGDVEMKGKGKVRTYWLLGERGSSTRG
#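 Compound pre-incubated 30 min at room temperature on GloSensor-loaded HEK293 cells stably carrying hNpr1 and the pGS-40F cGMP biosensor. Stimulation uses hNppA at 0.1 nM final; luminescence is taken at baseline and 20 min post-agonist.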
# 3T3 cytotox = kills NIH 3T3 cells. AID 1345082. actives 4.3% (n = 94,000). NIH 3T3 viability, CellTiter-Glo ATP luminescence, 48-72 h. Potency, µM (highest dose often 96.7 µM), inactives show top-dose activity change, negative = cytotoxicity, usual class: inhibitors; further: on the % scale 0 is the no-effect control and ±100 the full control effect; nearly all actives have a fitted effect of over 55% in size
#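 ATP-dependent luminescence (CellTiter-Glo) served as the viability signal for NIH 3T3 cells treated with compound for 48 or 72 hr at 37 °C.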
# NPR1 antag cnf = hNpr1 antagonism, confirmation assay. shares compounds with hNpr1 antagonist. HEK293 hNpr1 cGMP GloSensor luminescence, ANP-stimulated. Potency, µM (series often up to 57.6 µM), inactives show top-dose activity change, negative = inhibition, hits mostly inhibitors. actives 76% (n = 1,400); calls by dose curve; further: nearly all actives have a fitted effect of over 70% in size
# Npr2 selectivity = selectivity test of Npr1 antagonists against human Npr2; shares compounds with hNpr1 antagonist; HEK293 hNpr2 GloSensor cGMP luminescence, CNP-stimulated; Potency, µM (titrated, usually from 57.6 µM), inactives show top-dose activity change, negative = inhibition, actives largely listed as inhibitors; actives 67% (n = 1,400); calls by dose curve; further: nearly all actives have a fitted effect of over 70% in size
# FLuc counter = inhibits firefly luciferase, false Npr1 antagonist flag | shares compounds with hNpr1 antagonist | purified FLuc enzyme, luminescence, Km substrate | Potency, µM (highest dose often 57.6 µM), for inactives: at the top dose activity change, negative = inhibition, most hits filed as inhibitors | actives 0.7% (n = 1,400); further: 0% is about no effect
# GloSensor cGMP = reduces cGMP signal in GloSensor control cells; shares compounds with hNpr1 antagonist; HEK293 GloSensor cGMP, SNP-stimulated, luminescence; Potency, µM (doses to about 57.6 µM), without a hit: at the highest dose activity change, negative = inhibition, most hits filed as inhibitors; actives 69% (n = 1,400); calls by dose curve; further: on the % scale 0 is the no-effect control and ±100 the full control effect; nearly all actives have a fitted effect of over 70% in size
# The depositor's hits bear a star; i = inactive; ? = inconclusive; . = not tested or not shown; [ ] = dose if it differs, or a comment. The list is not random: actives were taken first. Their share in the collection is about 10%. Unless noted, the call rests on the fitted dose curve; in most records, active means well fitted curve in the direction sought with a large enough effect; inconclusive means small, poorly fitted or top-dose-only effect, or another doubt; inactive means no such curve, though single readings can be large; an effect the other way counts as inactive or inconclusive. Potency means the concentration at half of the fitted maximal effect.
SMILES,HEK293 tox,GPT2 inh,FLuc inh,hNpr1 antagonist,3T3 cytotox,NPR1 antag cnf,Npr2 selectivity,FLuc counter,GloSensor cGMP
Cc1cc(C(=O)NC(C)c2cnc(N3CCCCCCC3)nc2C)n[nH]1 (centres undefined),?,i,i,10µM*,?,22µM*,24µM*,0%,22µM*
CCCN(CC1CCOC1)C(=O)Nc1ccccc1Br (centres undefined),-5%,1%,i,-2%,-2%,.,.,.,.
Cc1ccc(CNC(=O)N2CCC(c3noc(-c4ccccc4)n3)C2)cc1 (centres undefined),40µM*,4%,i,18µM*,?,?,24µM*,0%,24µM*
C[S+](=O)([O-])CCn1ncc2cc(OCc3cccc(-c4ccc(Cl)cc4)c3)ccc21,?,?,i,?,?,31µM*,31µM*,?,35µM*
N#Cc1ccc(C(=O)N2CCCN(CCc3ccccc3)c3ccccc32)cc1,?,1%,i,?,?,.,.,.,.
CN1C(=O)CCC2(CNC(=O)c3ccco3)CCC=C12 (centres undefined),i,i,i,-2%,i,.,.,.,.
NCc1ccccc1-c1cc(F)cc(F)c1,-18%[172 µM],-11%[88.5 µM],.,.,-11%[138 µM],.,.,.,.
CCOc1cc(=O)n2c(c1C(=O)NCCc1ccc(OC)c(OC)c1)CCCC2,5%,i,i,5%,-3%,.,.,.,.
CN(Cc1nc(Cc2ccccc2Cl)no1)Cc1cccc2cnccc12,?,i,i,14µM*,?,11µM*,12µM*,0%,11µM*
O=C(Cn1c(=O)oc2ccccc21)N1CC2CC(C1)[C@H]1CCCC(=O)N1C2 (some centres undefined),4%,i,i,6%,2%,.,.,.,.
CCC(O)c1cc2n(n1)CCN(C(=O)c1ccc(-c3ccccc3)n1C)C2 (centres undefined),32µM*,-17%,i,16µM*,?,24µM*,24µM*,-2%,24µM*
O=C(Nc1cc(F)cc(F)c1)N1CCC(CCNC(=O)C2(c3ccccc3)CC2)CC1,50µM*,-18%,i,-26%,32µM*,-19%,-10%,5%,5%
Cc1ccc2nc(C3CCN(Cc4ccc(C#N)cc4)CC3)[nH]c(=O)c2c1,?,i,i,?,?,17µM*,?,2%,17µM*
CC(C)C(=O)N1CCC(Oc2ccc3c(cnn3CCC(=O)O)c2)CC1,-12%[172 µM],4%[88.5 µM],i,0%[70.6 µM],?,.,.,.,.
COc1ncccc1CN1CCCC12Cc1ccccc1CNC2=O (centres undefined),?,i,.,.,-25%,.,.,.,.
COCCN1C(=O)c2ccccc2C(C(=O)Nc2nc3c(s2)CCC3)C12CCCC2 (centres undefined),-5%,-7%,i,-10%,-13%,.,.,.,.
Cc1nc(N2CCCC2)nc(N2CCC3(CC2)OCCCC3O)c1C (centres undefined),-13%,-23%,i,0%,-18%,.,.,.,.
Cc1cc(=O)n(CC(=O)Nc2ccc(Br)cc2F)c(N(C)Cc2ccccc2)n1,?,i,i,?,?,22µM*,19µM*,0%,19µM*
NCCC(=O)N1CCC2(CC1)C(=O)NCN2C(=O)Cc1cccc(Cl)c1,i,0%,.,.,2%,.,.,.,.
CCc1cnc(N2CCC(Oc3cnc4c(ccn4CCN[S+](C)(=O)[O-])c3)CC2)nc1,?,2%,i,6.3µM*,?,6.9µM*,9.7µM*,2%,6.9µM*
COC[C@@H]1CN(C(=O)c2cccc3[nH]ccc23)C[C@H]1c1nc(C)no1,i,i,i,7%,i,.,.,.,.
Cc1nn(-c2ccc(F)cc2)c(Oc2ccc(F)cc2F)c1CCC(=O)NCC1CC1,?,i,i,?,?,?,?,4%,?
COc1ccc(NC(=O)c2ccc3oc(-c4cccnc4OC)nc3c2)cc1,?,i,.,.,-22%[138 µM],.,.,.,.
COc1cc(CN2C[C@@H](F)[C@@H](OCc3nc4ccc(F)cc4[nH]3)C2)cc(OC)c1OC,-16%[172 µM],i,i,1%[70.6 µM],-12%[138 µM],.,.,.,.
O=C(CCC1CCN(C(=O)c2cc(C3CC3)[nH]n2)CC1)N1CCC(Cc2ccccc2)CC1,?,-2%,i,13µM*,?,24µM*,22µM*,-18%,19µM*
SMILES,HEK293 tox,GPT2 inh,FLuc inh,hNpr1 antagonist,3T3 cytotox,NPR1 antag cnf,Npr2 selectivity,FLuc counter,GloSensor cGMP
CN(Cc1cccc(C(=O)Nc2cccc(C#N)c2)c1)CC1COCCO1 (centres undefined),?,-1%,i,?,-17%,?,?,1%,0%
CCOc1ccc(CC(=O)N2CCC(Cc3nc(-c4ccc(F)cc4)no3)CC2)cc1,?,4%,i,6.3µM*,?,5.4µM*,6.1µM*,6%,4.8µM*
O=C(C1CCC1)N1CCC(n2cc(-c3nc(-c4ccccc4)no3)nn2)CC1,?,5%,i,?,?,24µM*,24µM*,-12%,22µM*
COc1ccc(CN2CCc3nc(C(=O)NCCOc4ccccc4)oc3CC2)cn1,?,-1%[88.5 µM],i,?,?,44µM*,?,-1%[86.2 µM],?
O=C(Nc1cccc(F)c1)Nc1cccc(-c2nnc3n2CCCC3)c1,-2%,3%,i,-3%,i,.,.,.,.
O=C(Nc1ccncc1)C1=NO[C@@H]2CN(CCc3ccccc3)C[C@H]12,?,i,i,?,?,40µM*,?,5%[86.2 µM],35µM*
